Several values for one entry are separate records, joined by “and”; a condition that tells them apart may be missing. Equal values may be shown once. Screen size: about 150,000 compounds; about 6,500 (4.3%) were called active. Inconclusive results (about 12%) are left out. Shown is part of a subset that was picked to be rich in actives. A number with no mark means an inactive call. The call rests on the fitted dose curve; in most records, active means well fitted inhibition curve with a large enough effect (not every such curve was filed as active); inconclusive means small, poorly fitted or top-dose-only effect, or another doubt; inactive means no such curve, though single readings can be large or run the other way.
molecular target: 15-hydroxyprostaglandin dehydrogenase [NAD(+)] (Homo sapiens) (UniProt P15428); experiment: qHTS Assay for Inhibitors of HPGD (15-Hydroxyprostaglandin Dehydrogenase); settings: purified HPGD, NADH fluorescence kinetic, PGE2 substrate; activity change, negative = inhibition: active compounds read low
Source text: Human 15-Hydroxyprostaglandin dehydrogenase (HPGD) catalyzes the inactivation of prostaglandin E2, and plays a major role in cancer biology by antagonizing the oncogenic potential of cyclooxygenase type 2 (COX2). Assays are available, based on absorbance/fluorescence increase of NADH with the substrate 15-OH prostaglandin E2. References 1. Myung SJ, Rerko RM, Yan M, Platzer P, Guda K, Dotson A, Lawrence E, Dannenberg AJ, Lovgren AK, Luo G, Pretlow TP, Newman RA, Willis J, Dawson D, Markowitz SD. 15-Hydroxyprostaglandin dehydrogenase is an in vivo suppressor of colon tumorigenesis. […] 2. Yan M, Rerko RM, Platzer P, Dawson D, Willis J, Tong M, Lawrence E, Lutterbaugh J, Lu S, Willson JK, Luo G, Hensold J, Tai HH, Wilson K, Markowitz SD. 15-Hydroxyprostaglandin dehydrogenase, a COX-2 oncogene antagonist, is a TGF-beta-induced suppressor of human gastrointestinal cancers. Proc Natl Acad Sci U S A. 2004 Dec 14;101(50):17468-73. 3. Yang L, Amann JM, Kikuchi T, Porta R, Guix M, Gonzalez A, Park KH, Billheimer D, Arteaga CL, Tai HH, Dubois R, Carbone DP, Johnson DH. Inhibition of Epidermal Growth Factor Receptor Signaling Elevates 15-Hydroxyprostaglandin Dehydrogenase in Non-Small-Cell Lung Cancer. Cancer Res. 2007 Jun 15;67(12):5587-5593. Inhibition of HPGD activity was screened by utilizing prostaglandin as an electron donor and NAD+ as an electron acceptor/cofactor. An increase in the fluorescence intensity due to conversion of NAD+ to NADH was used to measure the enzyme activity. NIH Chemical Genomics Center [NCGC] Structural Genomics Consortium [SGC]
Buffer: 50 mM Tris-HCl, 0.01% Tween 20, pH 8. Enzyme Buffer: 50 mM Tris-HCl, 0.5 mM NAD+ and 0.01% Tween 20, pH 8. Reagents/Controls: Buffer in columns 3 and 4 as negative control (no enzyme). Substrate/cofactor solution: 1 mM NAD+ and 30 uM prostaglandin (Sigma, prostaglandin E2, # P5640) final concentrations dispensed throughout the plate. Enzyme: 20 nM HPGD final concentration in columns 1, 2, 5-48. Column 1 and 2 is neutral (100% activity). A titration of control inhibitor GW5074 (G6416 Sigma-Aldrich, St. Louis, MO) top concentration 10 mM in DMSO, then 1:2 dilution for a total of 16 concentrations in duplicate) was pin-transferred into column 2. Assay Steps: Three uL of enzyme were dispensed to 1536-well Greiner black solid bottom plates. Compounds and control inhibitor (23 nL) were transferred via Kalypsys PinTool. The plates were incubated for 15 min at room temperature, and then 1 uL of substrate/cofactor solution was added to start the reaction. The plates were immediately transferred to and read 5 times every 30 seconds on ViewLux High-throughput CCD imager (Perkin-Elmer) using 360 nm excitation and 450 nm emission fluorescence protocol. The fluorescence intensity difference between the last and the first time points was used to compute reaction progress.
On the % scale 0 is the no-effect control and ±100 the full control effect; potency means the concentration at half of the fitted maximal effect.

15-hydroxyprostaglandin dehydrogenase [NAD(+)] (Homo sapiens), sequence (P15428 whole entry, looked up): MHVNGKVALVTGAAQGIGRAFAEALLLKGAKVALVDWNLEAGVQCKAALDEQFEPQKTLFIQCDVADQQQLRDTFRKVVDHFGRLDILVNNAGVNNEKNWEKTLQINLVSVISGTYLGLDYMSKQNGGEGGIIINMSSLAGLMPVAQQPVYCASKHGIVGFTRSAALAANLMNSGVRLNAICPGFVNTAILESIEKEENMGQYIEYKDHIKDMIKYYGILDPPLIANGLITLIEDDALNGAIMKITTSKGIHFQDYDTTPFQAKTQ

With `Cc1ccnc(-n2c(C)cc(/C=C3\C(=O)NC(=S)N(C)C3=O)c2C)c1` the Potency was 20 µM (active).
For `N#Cc1c(Cl)c(Cl)c(Cl)c(C#N)c1Cl`, the Potency was 2.51 µM (active).
With `N#CC(C#N)=Cc1cc(O)c(O)c([N+](=O)[O-])c1` the Potency was 22.4 µM (active).
With `Cc1cccc(-n2c(C)nc3cc(C(=O)N4CCC5(CC4)OCCO5)ccc32)c1` the Potency was 14.1 µM (active).
`CC(=O)c1ccc(OC(NC(=O)Cc2ccccc2)C(Cl)(Cl)Cl)cc1` (configuration not stated) was tested, and the Potency was 12.6 µM (active).
With `CCC(=NCc1ccco1)c1c(O)n(Cc2ccccc2)c(=O)[nH]c1=O` the Potency was 15.8 µM (active).
In the case of `NCC[Se][Se]CCN`, the Potency is reported as 2.82 µM (active).
With `CCN(CC)C(=O)c1ccc(NC(=O)c2cc(-n3cnnc3)ccc2Cl)cc1` the Potency was 1.41 µM (active).
`c1ccc(Cc2nn3c(Cn4cnc5ccccc54)nnc3s2)cc1` was tested, and the Potency was 7.08 µM (active).

In order of falling activity change, negative = inhibition:
1. O=C(C1CC(=O)N(C2CCCC2)C1)N1CCC2(CC1)OCCO2 (configuration not stated)  6.18%
2. CNC(=S)N/N=C1\C2CN3CCN(C2)CC1(c1ccccc1)C3  4.55%
3. CCCCn1c(O)c(C(CC)=NCc2ccco2)c(=O)[nH]c1=O  1.83%
4. Clc1ccc([C@@H]2C[C@H]3CC[C@@H]2N3)cn1  0.221%
5. CCN1C[C@@]2(COC)CC[C@H](OC)[C@]34[C@@H]1[C@]1(OCO[C@@]15C[C@@H](OC)C1C[C@H]3[C@H]5[C@@H]1OC)[C@H](O)[C@@H]24  -0.114%
6. c1csc(CN2CCCC3(CCNCC3)C2)n1  -0.589%
7. COC(=O)c1ccc2[se]c(CC3CCCCC3)c(I)c2c1  -2.23%
8. COC1=C[C@@H]2[C@@H]3Cc4ccc(OC)c(O)c4[C@]2(CCN3C)CC1=O  -2.46%
9. O=c1oc2ccccc2c(O)c1C(c1ccccc1O)c1c(O)c2ccccc2oc1=O  -2.8%
10. CCCC[N+]1(C)C2CC(OC(=O)C(CO)c3ccccc3)CC1C1OC12 (configuration not stated)  -2.83%
11. O=C(c1cc(-c2ccncc2)nc2ccccc12)N1CCC2(CC1)OCCO2  -3.06%
12. COc1cc(C(c2c(O)c3ccccc3oc2=O)c2c(C)n(C)n(-c3ccccc3)c2=O)ccc1O (configuration not stated)  -3.16%
13. Nc1ccc([N+](=O)[O-])cc1  -4.46%
14. CCC1(c2ccccc2)C(=O)NC(=O)N(C)C1=O (configuration not stated)  -4.89%
15. CCOP(=O)(OCC)C(NC(=O)c1ccc(C)cc1)C(Cl)(Cl)Cl (configuration not stated)  -5.69%
16. CCN1C[C@]2(C)CC[C@H](O)[C@@]34[C@@H]5CC6[C@@H](OC)C[C@@](O)([C@@H]5[C@@H]6O)[C@H](C[C@@H]23)[C@H]14  -6.3%
17. COC1=C[C@]23CCCN2CCc2cc4c(cc2[C@@H]3[C@@H]1O)OCO4  -6.42%
18. CC(C)CC(C)Nc1ccc(Nc2ccccc2)cc1 (configuration not stated)  -6.53%
19. CC(=O)NBr  -7.45%
20. c1ccc(CCCCN2CCC(c3ccccc3)CC2)cc1  -7.8%
21. Clc1ccccc1  -8.83%
22. CC(=O)NC(=O)NC(C)Cc1ccccc1 (configuration not stated)  -9.28%
23. Cc1ccc(-n2c(C)cc(/C=C3\C(=O)NC(=O)N(C)C3=O)c2C)cc1C  -10.2%
24. Cc1cccc([C@H](C)c2cnc[nH]2)c1C  -10.2%
25. Clc1cccc(Cl)c1Cl  -10.3%
26. C[C@H](Br)C(=O)N[C@H](CO)C(=O)O  -10.5%
27. C/C(=C\C=C/[C@@H](C)C(=O)O)[C@H]1CN[C@H](C(=O)O)[C@@H]1CC(=O)O  -11.8%
28. C=CCN1CCC23c4c5ccc(O)c4O[C@H]2C(=O)CC[C@@]3(O)C1C5 (some centres not stated)  -13.3%
29. CN(C)C1C(=O)C(C(N)=O)=C(O)[C@@]2(O)C(=O)C3=C(O)c4c(O)cccc4[C@@](C)(O)C3C[C@@H]12 (some centres not stated)  -15.2%
30. c1csc(CN2CC3(CCNCC3)C2)n1  -15.7%
31. CCC(=NCCc1ccccc1)c1c(O)n(C2CCCCC2)c(=O)[nH]c1=O  -16.1%
32. CCC/C(=N\O)c1c[nH]c2ccccc12  -17.4%
33. CC(C)(C)c1ccc(CN2C(=O)CN=C(c3ccccc3)c3ccccc32)cc1  -17.9%
34. COc1ccc(S(=O)(=O)NCc2ccc(C(=O)N3CCC4(CC3)OCCO4)cc2)cc1  -19.1%
35. CN(C)[C@@H]1C(=O)C(C(N)=O)=C(O)[C@@]2(O)C(=O)C3=C(O)c4c(O)cccc4[C@@](C)(O)C3CC12 (some centres not stated)  -24.8%

For `ClC(Cl)(Cl)c1ccccc1`, the activity change, negative = inhibition was -5.6% and -7.46%.
In the case of `CCCCC/C=C\C/C=C\C/C=C\C/C=C\CCCCCC(=O)NCCO`, the activity change, negative = inhibition is reported as -7.58% and -6.46%.
In the case of `c1ccc2c(c1)[I+]c1ccccc1-2`, the activity change, negative = inhibition is reported as -12.3% and -15.8%.

From PubChem BioAssay AID894 (National Center for Advancing Translational Sciences (NCATS), 2007)
